High-throughput results as filed in PubChem.
TCR activator: Activators of T cell receptors: qHTS campaign; 330,000 tested, under 10 active; Potency, µM (doses to about 9.22 µM), most hits filed as activators; primary human leukocytes, anti-CD3, IL-2 HTRF, 48 h
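IL-2 produced over 48 hr by a-CD3 bead-stimulated primary human leukocytes exposed to compounds was detected with a homogeneous time-resolved FRET immunoassay, 665nm acceptor signal after 320nm excitation.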
Nrf2 ARE act: qHTS of Nrf2 Activators; AREc32 ARE-luciferase reporter (MCF7-derived line), luminescence, 24 h; Potency, µM (top dose mostly 46.1 µM), usual class: activators; 0.31% of 410,000 active; note: nearly all actives have a fitted effect of over 65% in size
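Luciferase luminescence (Steady-Glo, 30 min at room temperature) served as the read-out of ARE activation in AREc32 cells treated with compounds for 24 hr at 37 deg C.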
ClpP mod: qHTS Assay for Activators of ClpP; ATP-dependent Clp protease proteolytic subunit (Bacillus subtilis (strain 168)), P80244; purified B. subtilis ClpP, FRET peptide cleavage, 20 min; Potency, µM (doses to about 57.5 µM); 1.9% of 340,000 active; AID 651965, 2013; active = well fitted falling curve with a large enough effect; inconclusive = small, poorly fitted or top-dose-only effect; inactive = no such curve, though single readings can be large or run the other way; note: the source files actives as falling curves though it sought activators and does not explain the sign; nearly all actives have a fitted effect of over 65% in size
Target sequence (P80244 whole entry, looked up): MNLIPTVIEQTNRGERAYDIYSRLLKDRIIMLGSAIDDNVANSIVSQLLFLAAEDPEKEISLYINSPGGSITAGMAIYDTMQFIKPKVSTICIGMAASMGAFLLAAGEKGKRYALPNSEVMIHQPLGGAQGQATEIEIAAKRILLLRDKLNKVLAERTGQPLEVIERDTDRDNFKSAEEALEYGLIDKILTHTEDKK
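ClpP 10 microg/mL final, pH 8 Tris/KCl buffer with BSA, glycerol, Tween-20; compound pinned in; FRET-FV substrate; RT 20 min; Ex320/Em430; ΔFRET vs ADEP 5.8 microM, DMSO, no enzyme.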
miR-21 reporter: qHTS Assay for Modulators of miRNAs and/orActivators of miR-21; HeLa miR-21 FLuc reporter, luciferase, 48 h; Potency, µM (titrated, usually from 38.3 µM), most hits filed as activators; 340,000 tested, under 10 active;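 note: miR-21 action dims this reporter so a rising signal means less miR-21 action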
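HeLa miR-21-FLuc reporter line, endogenous miR-21; 2000 cells/well in DMEM/10% FBS; compound titration up to ~40uM final, 48 h, 37 degree Celsius; luciferase detection reagent, 15 min lysis, CCD luminescence.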
A549 tox: Nrf2 qHTS screen for inhibitors: counterscreen for cytotoxicity. Potency, µM (top dose mostly 46 µM), actives largely listed as inhibitors. AID 504648, 2011. A549 ARE-Fluc cells, CellTiter-Fluor viability, 18-24 h. 0.16% of 390,000 active
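A549 ARE-Fluc cells in 5% FBS OPTI-MEM, 5000 cells/well, rested 2 h then exposed to compounds in concentration-response for 18-24 h at 37 °C. Viability by CellTiter-Fluor fluorescence (Ex 405/Em 525) after 30 min; luciferase luminescence (BugLite, 15 min, RT) read afterwards.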
Nrf2 block: Nrf2 qHTS screen for inhibitors | A549 ARE-Fluc reporter, luciferase luminescence, 18-24 h | Potency, µM (titrated, usually from 46 µM), hits mostly inhibitors | 2.1% of 360,000 active; note: nearly all actives have a fitted effect of over 60% in size
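Nrf2 function is reported as luminescence of an ARE-controlled luciferase in A549 cells. Compounds were tested at several concentrations, and a CellTiter-Fluor read on the same wells flagged cytotoxicity.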
Numbers stand for hits; – = inactive; ? = inconclusive; · = no result shown; ! = repeats disagree; [ ] = dose if it differs, or a comment. Most compounds without a hit are left out; they make up all but 3.7% or so of the library. Unless noted, calls come from the whole dose curve; as a rule, active = well fitted curve in the direction sought with a large enough effect; inconclusive = small, poorly fitted or top-dose-only effect, or another doubt; inactive = no such curve, though single readings can be large; an effect the other way counts as inactive or inconclusive.

SMILES | TCR activator | Nrf2 ARE act | ClpP mod | miR-21 reporter | A549 tox | Nrf2 block
O=C(NCC1CCCO1)C1c2ccccc2C(=O)N1Cc1ccc2c(c1)OCO2 (centres undefined) | – | – | 22µM | – | – | ·
O=C(CCc1nc(-c2cccs2)no1)Nc1ccccc1[N+](=O)[O-] | · | – | – | – | – | –
CCOc1ccc2[nH]c(C)c(CN3CCN(CC)CC3)c(=O)c2c1 | – | – | 15.8µM | – | – | –
CC(C)(C)c1cc(NC(=O)CSc2nnc(N)s2)n(-c2ccccc2)n1 | – | – | 28µM | – | – | –
Cc1[nH]nc2c1C(c1ccc(F)cc1)C1=C(CC(C)(C)CC1=O)N2 (centres undefined) | · | – | 25µM | – | ? | –
O=C(OCC(=O)N1CCCC1)c1ccc(Cl)c([N+](=O)[O-])c1 | – | – | · | – | – | –
CC(C)c1ccc(C2C3=C(CC(c4ccco4)CC3=O)Nc3nc(C(F)(F)F)nn32)cc1 (centres undefined) | · | · | · | · | – | –
Cc1cc(C)c2oc(-c3cccc(NC(=O)c4ccc(Br)o4)c3)nc2c1 | · | – | ? | – | – | –
O=c1c2cnn(-c3ccc(F)cc3)c2ncn1Cc1cccc(Cl)c1 | · | – | – | – | – | –
Cc1cccn2c(/C=N/OCc3cccc(F)c3)c(-c3ccc(Cl)cc3)nc12 | – | – | 22µM | – | – | ·
COc1ccccc1CNC(=O)CS(=O)Cc1nc(-c2ccc(OC)c(OC)c2)oc1C (centres undefined) | – | – | 31.6µM! | ? | – | –
C[C@@H]1CN([C@@H](C)CO)S(=O)(=O)c2ccc(Br)cc2O[C@@H]1CN(C)Cc1cccnc1 | · | – | – | · | · | ·
COc1ccc2c(c1)sc1nc(-c3ccccc3)cn12 | – | – | – | ? | – | 18µM
CCOc1ccc(S(=O)(=O)N2CCCC(C(=O)NCc3ccccc3)C2)cc1 (centres undefined) | – | – | – | – | – | –
CCOc1cc(CNC(=O)Cn2c(-c3cccs3)cc3cc(F)ccc32)ccc1OC | · | – | 25µM | – | – | ?
Cc1[nH]nc2c1C(c1cccc(O)c1)C1=C(CC(C)(C)CC1=O)N2 (centres undefined) | – | – | 28µM | – | – | –
Cc1ccc(N2CCN(/N=C/c3cccnc3)CC2)cc1 | – | – | · | – | – | ?
Cc1ccc(O)c(NC(=O)c2onc(C)c2Cl)c1 | – | 8.9µM | – | – | – | –
Cc1cccc(NS(=O)(=O)c2ccc3c(c2)[C@H]2C=CC[C@H]2[C@@H](c2ccc(F)cc2)N3)c1 | · | – | – | – | – | 18µM
O=C(NCC(=O)N1CCN(Cc2ccccc2)CC1)c1ccc(Br)cc1 | – | – | – | – | – | ?
CCCCN(C)C(=S)Nc1ccc2nc(N3CCN(CC)CC3)cc(C)c2c1 | – | – | – | – | – | –
C[C@@H]1C[C@@H]2OC(=O)[C@]3(C)[C@H]2[C@@H](OC3(C)O)[C@]2(C)C(=O)C=C[C@H]12 (some centres undefined) | – | 14µM | ? | ? | – | –
COc1cc(-c2nc(Cn3nnc(C(=O)Nc4ccccc4C)c3C)c(C)o2)cc(OC)c1OC | · | – | – | – | – | –
CC1CC2(CCCCC2)Nc2c1ccc1ccccc21 (centres undefined) | – | – | 18µM | – | – | –
Cc1[nH]c(=O)c(C#N)c2c1CCCC2 | – | – | 28µM | – | – | ·
SMILES | TCR activator | Nrf2 ARE act | ClpP mod | miR-21 reporter | A549 tox | Nrf2 block
Cc1cc(C(=O)Nc2sc(C)c(-c3ccc(F)cc3)c2C(N)=O)no1 | – | – | 13µM | – | – | ?
COc1ccc(-c2nnc(-c3cccs3)o2)cc1OC | – | – | 31.6µM | – | – | ·
O=C1CCc2cc(S(=O)(=O)Nc3cc(F)cc(Cl)c3)c(F)cc2N1 | · | · | · | · | ? | –
Cc1ccc(S(=O)(=O)N2[C@@H](CO)CO[C@H]2CC(=O)c2cccc3ccccc23)cc1 | · | · | – | · | · | ·
Cc1oc2c(CN3CCOCC3)c(O)ccc2c(=O)c1-c1ccccc1 | – | – | 28µM | – | – | –
c1ccc(-c2nnc(-c3ccco3)n2-c2ccccc2)cc1 | – | – | 22µM | – | – | –
COc1ccccc1NC(=O)N(Cc1cccs1)Cc1cc2cc3c(cc2[nH]c1=O)OCO3 | – | – | ? | – | – | ?
O=C(COCc1cc(-c2ccc(F)cc2)on1)Nc1cc(Cl)ccc1O | · | 6.3µM | – | – | – | ?
CCN(CC(=O)Nc1c(F)cccc1F)C(=O)c1ccc(Cl)c(S(=O)(=O)N2CCCCC2)c1 | – | – | – | – | – | –
CCc1ccccc1N(CC)C(=O)c1cc2c(s1)-c1ccccc1SC2 | · | – | 14µM | – | – | ?
COc1cccc(CNC(=O)CSc2c3c(nc4ccc(Cl)cc24)CCCC3)c1OC | · | 13µM | – | – | – | ?
c1ccc(NCCc2ccccn2)cc1 | – | – | · | · | – | ?
COc1cccc2cc(C(=O)OCC(=O)N3CC(C)OC(C)C3)c(=O)oc12 (centres undefined) | – | 16µM | · | · | – | –
COc1cccc(NC(=O)CN2CCC(NC(=O)c3ccccc3C)CC2)c1 | · | – | – | · | · | ·
COc1ccc(N(CC(=O)N2CCc3ccccc3C2)S(=O)(=O)c2ccc(C)cc2)cc1Cl | · | – | – | – | – | –
CC1=C(C(=O)OC2CCCCCCC2)C(c2cccc(O)c2)NC(=O)N1 (centres undefined) | – | – | – | – | – | 26µM
c1csc(-c2ccc3ccccc3n2)c1 | – | 18µM | 14µM | – | – | ?
Cc1cccc(N2C(=O)N3[C@@H]4c5ccccc5OC[C@@H]4[C@@H](c4ccccc4)[C@@]3(C)C2=O)c1 | – | – | – | – | – | –
Cc1ccc(-c2nc(CSCC(=O)N3CCN(c4ccccn4)CC3)c(C)o2)cc1 | – | – | – | – | – | 16µM
O=C(/C=C/c1ccc(F)cc1)Nc1ccc(S(=O)(=O)N2CCOCC2)cc1 | – | – | – | – | – | ?
O=C(O)c1ccccc1NCc1ccncc1 | – | – | 14.1µM | – | – | –
O=[N+]([O-])c1cc(-c2nc(-c3ccncc3)no2)ccc1Cl | – | – | ? | – | – | –
O=C(Cc1ccccc1)Nc1nnc(-c2ccco2)o1 | – | – | · | – | – | ?
